# Test results reported in PubChem BioAssay AID463173 (ICCB-Longwood Screening Facility, Harvard Medical School, 2010).
# Out of some 52,000 compounds screened, about 4,300 (8.3%) were called active. Rule as the data show it: active = survival mostly below about 52% (no sharp cut-off); inactive = mostly above about 56%. Many of the other results were omitted from the sample, so actives are more common in it than they were.
# Tested on: DeltatarO mutant
# Assay: S. aureus survival, RN4220 and DeltatarO strains – OD600, teichoic acid synthesis inhibitors, primary screen (AID 463173)
# Settings: S. aureus RN4220 wild type/DeltatarO growth, OD600, 18 h, hits give low values, screened at 18.75 µg/mL (by protocol)
row,SMILES,survival
1,O=C(CN1C(=O)c2cccc3cccc1c23)Nc1ccccc1Br,63% (inactive)
2,Cc1ccccc1OCc1ccc(-c2nc(C#N)c(NCc3cccnc3)o2)o1,43% (active)
3,O=C(C1CC1)N1c2ccccc2Sc2ccccc21,73% (inactive)
4,CCOc1ccc(-c2cc(CCCC(=O)NCCc3cc(OC)c(OC)c(OC)c3)no2)cc1,43% (active)
5,O=C(Cn1cc(SCc2ccccc2Cl)c2ccccc21)N1CCCCCC1,74% (inactive)
6,COc1ccc(NC(=O)CSc2nc(-c3ccco3)cc(C(F)(F)F)n2)c(OC)c1,56% (inactive)
7,Cc1ccc2c(c1)c(=O)c1ccccc1n2CCCC(=O)Nc1ccc(F)cc1F,49% (active)
8,COc1ccc(C2C=C(c3ccccc3)Nc3nc(NC(=O)/C=C/c4ccc(F)cc4)nn32)cc1 (stereo not drawn),51% (inactive)
9,Cn1nc(-c2ccc(N3CCCCC3)c(NC(=O)c3ccc(Cl)cc3)c2)c2ccccc2c1=O,66% (inactive)
10,Cc1nc(SCC(=O)Nc2ccccc2Cl)cc(-c2ccccc2)n1,56% (active)
11,CCc1ccc2oc(C(=O)N(Cc3ccc(N(C)C)cc3)Cc3ccco3)c(C)c2c1,71% (inactive)
12,CC1CCc2c(sc3ncnc(NCCOCCO)c23)C1 (stereo not drawn),98% (inactive)
13,Fc1ccc(-n2ncc3c(Nc4ccc5c(c4)OCCO5)ncnc32)cc1,97% (inactive)
14,CCOc1ccccc1N1CC(c2nc3ccccc3n2CCOc2ccc(OC)cc2)CC1=O (stereo not drawn),62% (inactive)
15,Cc1oc2ncnc(N3CCCCC3)c2c1C(=O)NCC1CCN(Cc2ccc(F)cc2)CC1,77% (inactive)
16,CNC(=O)CN(C#N)c1nc(N(C)C)nc(N(C)C)n1,87% (inactive)
17,Cc1cc(C)c2nc(NC(=O)c3ccc(S(=O)(=O)N4CCCC4)cc3)sc2c1,102% (inactive)
18,Cc1cc(C)cc(OCCn2c(CCNC(=O)C3CCCCC3)nc3ccccc32)c1,92% (inactive)
19,CC(C)OC(=O)CSc1nnc(-c2ccccc2)n1Cc1ccco1,87% (inactive)
20,COc1cc(Cl)c(C)cc1Nc1nc2ccccc2c2nnc(C)n12,124% (inactive)

row,SMILES,survival
1,O=c1c2ccccc2nc(-c2ccc(Cl)cc2)n1CCCCOc1ccc(F)cc1,45% (active)
2,COc1cccc(N2CCN(C(=O)C3CCCN(S(=O)(=O)c4ccc(Br)s4)C3)CC2)c1 (stereo not drawn),76% (inactive)
3,O=C(NCc1ccco1)c1ccc2c(c1)N(Cc1cccc(Cl)c1)C(=O)c1ccccc1S2=O (stereo not drawn),63% (inactive)
4,Cc1cc(C)cc(OCC(=O)NC(Cc2c[nH]c3ccccc23)C(=O)O)c1 (stereo not drawn),51% (inactive)
5,COc1cc(C(=O)Nc2nc3c(s2)Cc2c(Br)ccc(OC)c2-3)cc(OC)c1OC,36% (active)
6,Cc1ccc(C2=Nc3ccccc3N(CC(=O)Nc3cccc(F)c3)C(=O)C2)cc1C,79% (inactive)
7,O=C(COc1ccc(F)cc1)Nc1ccc2nc(SCC(=O)N3CCCC3)sc2c1,91% (inactive)
8,Cc1cc(C)c2nc(N(Cc3cccnc3)C(=O)Cc3ccccc3)sc2c1,79% (inactive)
9,Cc1nn(-c2ccccc2)c(OC(=O)c2ccc(Cl)cc2)c1S(=O)(=O)c1ccccc1,79% (inactive)
10,Cc1cc(C(=O)Nc2c(C)nc3ccccn3c2=O)ccc1[N+](=O)[O-],92% (inactive)
11,COc1cccc2cc(-c3csc(-c4ccc(Cl)cc4)n3)c(=O)oc12,99% (inactive)
12,COc1cc(OC)cc(C(=O)Nc2ccc(-c3nc4ccccc4s3)cc2C)c1,72% (inactive)
13,COc1ccc(CNC(=O)C2CCN(C(=O)c3ccc(-n4ccc5ccccc54)s3)CC2)cc1,90% (inactive)
14,Cc1ccc(CNC(=O)c2sc3nc4n(c(=O)c3c2C)CCCC4)cc1,80% (inactive)
15,CCOc1nc(-c2ccccc2)ccc1-c1noc(-c2ccc(C)cc2)n1,110% (inactive)
16,O=C(NCc1ccco1)c1ccc2c(c1)N(Cc1ccccc1)C(=O)c1ccccc1S2(=O)=O,68% (inactive)
17,Cc1cccc(C(=O)NC2=NC(c3ccc(Cl)cc3)CC(=O)N2)c1 (stereo not drawn),88% (inactive)
18,COC(=O)c1ccc(Cn2nc(-c3ccc(C)cc3)ccc2=O)cc1,133% (inactive)
19,Cc1ccc(NC(=O)c2cc(S(=O)(=O)NCCc3ccc(Cl)cc3)ccc2F)cc1,80% (inactive)
20,CCOC(=O)c1c(NC(=O)c2cc3ccccc3c(=O)o2)sc2c1CCC(C)C2 (stereo not drawn),129% (inactive)

row,SMILES,survival
1,COc1cccc(-c2nc(SCC(=O)NCC3CCCO3)c(-c3ccc(Cl)cc3)[nH]2)c1 (stereo not drawn),63% (inactive)
2,Cc1ccc(S(=O)(=O)c2[nH]c(-c3ccccc3)nc2SCC(=O)O)cc1,78% (inactive)
3,CCOc1ccc(OCC)c(NC(=O)c2cnc(SC)nc2-c2ccccc2)c1,32% (active)
4,CCCN(C(=O)c1cc2c(Cl)nc3ccccc3c2s1)c1cccc(C)c1,31% (active)
5,CCCCSCc1ccc(C(=O)O)o1,77% (inactive)
6,Oc1c(C(c2ccccc2Cl)N2CCCC2)sc2nc(-c3ccco3)nn12 (stereo not drawn),83% (inactive)
7,COc1ccc(Cn2c(=O)n(-c3ccc(C)cc3)c(=O)c3c2c2cc(C)ccc2n3C)cc1,100% (inactive)
8,Cc1ccccc1C(=O)Nc1nnc(S(=O)(=O)N2CCc3ccccc32)s1,95% (inactive)
9,O=C(CNS(=O)(=O)c1cccs1)N1CCN(c2ccccc2Cl)CC1,45% (active)
10,CC1CCCCN1C(=O)CSc1c2c(nc3cc(Cl)ccc13)CCCC2 (stereo not drawn),-6% (active)
11,Cc1cc(C)c(S(=O)(=O)Nc2ccc(-c3ccc(N4CCCCCC4)nn3)cc2)c(C)c1,84% (inactive)
12,COc1ccc(Cn2c(C(=O)O)c(CNCCc3cc(OC)ccc3OC)c3ccc(C)cc32)cc1,85% (inactive)
13,COc1cccc(C(=O)Nc2c(C(=O)c3ccc(F)cc3)oc3ccccc23)c1,66% (inactive)
14,COc1ccc2oc(=O)c(C(=O)NCCc3c(C)[nH]c4c(C)cccc34)cc2c1,47% (active)
15,O=C(C1CCN(c2ncnc3c2nc2n3CCCCC2)CC1)N1CCN(c2ccccc2)CC1,72% (inactive)
16,COc1cccc(-c2noc(CCCC(=O)NCc3ccco3)n2)c1,109% (inactive)
17,CCC(=O)N1CCc2cc(Br)cc(S(=O)(=O)NCCc3ccccc3Cl)c21,39% (active)
18,Cc1ccc(NC(=O)CSc2nnc(COc3ccc(Cl)cc3)o2)cc1,49% (inactive)
